This is an account of results in PubChem BioAssay (EPA / NIEHS).

The source made the active and inactive calls. The calls were made as follows: active = hit-call score of the fitted dose curve at least 0.9, where 1 is the maximum; inactive = score below 0.9.

What is called AC50 is the concentration at which the activity in the assay is half-maximal.

Read-out in test [1]: Interferon-gamma inducible Protein 10 (IP10), CXCL10 (gene 3627)
As to the kind of experiment: BSK_hDFCGF_IP10: BioMAP Diversity Plus: hDFCGF Assay for Interferon-gamma inducible Protein 10 (IP10) Biomarker Activity (AID 2283053). The settings on record: primary human foreskin fibroblasts; actives raise or lower the signal. The method, boiled down:
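ELISA quantification of IP-10 after a 24 h chemical exposure of human dermal foreskin fibroblast primary cultures. Both increases and decreases versus DMSO fitted.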

Read-out in test [2]: Urokinase-type plasminogen activator receptor (uPAR), PLAUR (gene 5329)
As to the kind of experiment: BSK_CASM3C_uPAR: BioMAP Diversity Plus: CASM3C Assay for Urokinase-type plasminogen activator receptor (uPAR) Biomarker Activity (AID 2283054).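 Also: cell-surface uPAR protein level quantified by ELISA.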 Particulars: primary human coronary artery smooth muscle cells; actives raise or lower the signal.

Read-out in test [3]: Vascular cell adhesion molecule 1 (VCAM1), VCAM1 (gene 7412)
The experiment in a line: BSK_CASM3C_VCAM1: BioMAP Diversity Plus: CASM3C Assay for Vascular cell adhesion molecule 1 (VCAM1) Biomarker Activity (AID 2283055).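 Also: VCAM-1 protein level quantified by ELISA on the cells.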 Particulars: primary human coronary artery smooth muscle cells; actives raise or lower the signal.

Read-out in test [4]: Collagen III, COL3A1 (gene 1281)
As to the kind of experiment: BSK_hDFCGF_CollagenIII: BioMAP Diversity Plus: hDFCGF Assay for Collagen III Biomarker Activity (AID 2283056). Particulars: primary human foreskin fibroblasts; actives raise or lower the signal. The method, boiled down:
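Human foreskin primary fibroblasts were exposed to test chemicals for 24 h, after which collagen III was quantified by ELISA. Activity was fitted bidirectionally against DMSO as negative control and baseline.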

Test [5] in a line: BSK_hDFCGF_Proliferation: Cell Proliferation Assessment in the BioMAP Diversity Plus: hDFCGF Assay (AID 2283059).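 Also: curves fitted for both rise and fall of signal versus DMSO baseline.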 The settings on record: primary human foreskin fibroblasts. The method, boiled down:
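Primary human foreskin fibroblasts, sub-confluent; […]; 10% TCA fix, 0.1% SRB stain, A560 total protein. Gain/loss fitted bidirectionally vs DMSO control.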

Read-out in test [6]: Macrophage colony-stimulating factor (MCSF), CSF1 (gene 1435)
As to the kind of experiment: BSK_hDFCGF_MCSF: BioMAP Diversity Plus: hDFCGF Assay for Macrophage colony-stimulating factor (MCSF) Biomarker Activity (AID 2283060). The settings on record: primary human foreskin fibroblasts; actives raise or lower the signal. The method, boiled down:
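Human foreskin primary fibroblasts were treated with test chemical for 24 h, and M-CSF was then measured by ELISA. Data were fitted bidirectionally against DMSO as the negative control and activity baseline.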

Test [7] is described as follows: BSK_hDFCGF_SRB: Viability Assessment in the BioMAP Diversity Plus: hDFCGF Assay (AID 2283061).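 Also: cells exposed to compound for 24 h before the read.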 Particulars: primary human foreskin fibroblasts. The method, boiled down:
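Human foreskin primary fibroblasts were treated with compound and assessed 24 h after dosing. Total protein was measured by sulforhodamine B staining (0.1% SRB after 10% TCA fixation, 560 nm read) as a cytotoxicity marker, with bidirectional fitting against DMSO baseline.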

Read-out in test [8]: TIMP metallopeptidase inhibitor 1 (TIMP1), TIMP1 (gene 7076)
As to the kind of experiment: BSK_hDFCGF_TIMP1: BioMAP Diversity Plus: hDFCGF Assay for TIMP metallopeptidase inhibitor 1 (TIMP1) Biomarker Activity (AID 2283062). Particulars: primary human foreskin fibroblasts; actives raise or lower the signal. The method, boiled down: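 Primary human foreskin fibroblasts in the hDFCGF system were dosed with compound for 24 h, then TIMP-1 was measured by ELISA. Activity was fitted bidirectionally relative to DMSO control; parallel SRB staining assessed cytotoxicity.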

Read-out in test [9]: Monokine induced gamma interferon (MIG), CXCL9 (gene 4283)
As to the kind of experiment: BSK_hDFCGF_MIG: BioMAP Diversity Plus: hDFCGF Assay for Monokine induced gamma interferon (MIG) Biomarker Activity (AID 2283063). The settings on record: primary human foreskin fibroblasts; actives raise or lower the signal. The method, boiled down: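 ELISA read-out of MIG from primary human dermal fibroblasts 24 h post-dosing. Gain or loss of signal fitted bidirectionally, DMSO as baseline.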

Read-out in test [10]: Matrix Metallopeptidase 1 (MMP1), MMP1 (gene 4312)
The experiment in a line: BSK_hDFCGF_MMP1: BioMAP Diversity Plus: hDFCGF Assay for Matrix Metallopeptidase 1 (MMP1) Biomarker Activity (AID 2283064). The settings on record: primary human foreskin fibroblasts; actives raise or lower the signal. The method, boiled down: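 ELISA read-out of MMP1 from human foreskin fibroblasts (primary skin cells), 24 h post-dose. Gain or loss of signal was fitted bidirectionally versus DMSO negative control; cytotoxicity was checked by SRB in parallel cultures.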

Read-out in test [11]: Vascular cell adhesion molecule 1 (VCAM1), VCAM1 (gene 7412)
As to the kind of experiment: BSK_hDFCGF_VCAM1: BioMAP Diversity Plus: hDFCGF Assay for Vascular cell adhesion molecule 1 (VCAM1) Biomarker Activity (AID 2283065).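 As to AC50: VCAM-1 protein level quantified by ELISA after 24 h chemical exposure.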 The settings on record: primary human foreskin fibroblasts; actives raise or lower the signal. The method, boiled down:
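Primary human foreskin fibroblasts (hDFCGF system) were dosed with chemical and VCAM-1 was measured by ELISA 24 h later. Bidirectional curve fitting used DMSO as negative control and activity baseline.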

Read-out in test [12]: Plasminogen activator inhibitor-1 (PAI1), SERPINE1 (gene 5054)
The experiment in a line: BSK_hDFCGF_PAI1: BioMAP Diversity Plus: hDFCGF Assay for Plasminogen activator inhibitor-1 (PAI1) Biomarker Activity (AID 2283066). The settings on record: primary human foreskin fibroblasts; actives raise or lower the signal. The method, boiled down:
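PAI-1 levels in human dermal foreskin fibroblasts were quantified by ELISA 24 h after dosing, with gain or loss analysed against DMSO. Overt cytotoxicity was checked by sulforhodamine B total-protein staining in parallel cultures.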

Read-out in test [13]: Intercellular Adhesion Molecule 1 (ICAM1), ICAM1 (gene 3383)
The experiment in a line: BSK_KF3CT_ICAM1: BioMAP Diversity Plus: KF3CT Assay for Intercellular Adhesion Molecule 1 (ICAM1) Biomarker Activity (AID 2283067). Particulars: primary human keratinocytes with fibroblasts; actives raise or lower the signal. The method, boiled down:
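Human keratinocyte plus foreskin fibroblast primary co-culture was exposed to chemical for 24 h. ICAM-1 was then quantified by ELISA, and the data were fit bidirectionally against DMSO as the negative control and baseline.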

Read-out in test [14]: Interferon-gamma inducible Protein 10 (IP10), CXCL10 (gene 3627)
The experiment in a line: BSK_KF3CT_IP10: BioMAP Diversity Plus: KF3CT Assay for Interferon-gamma inducible Protein 10 (IP10) Biomarker Activity (AID 2283068). Particulars: primary human keratinocytes with fibroblasts; actives raise or lower the signal. The method, boiled down: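 In a primary skin co-culture of keratinocytes and fibroblasts, IP-10 is quantified by ELISA at 24 h after dosing. SRB staining of parallel wells monitors overt toxicity. Curves are fitted both directions against DMSO.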

Test [15] is described as follows: BSK_KF3CT_SRB: Viability Assessment in the BioMAP Diversity Plus: KF3CT Assay (AID 2283069).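 Also: fitted for both signal gain and loss against DMSO baseline.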 Particulars: primary human keratinocytes with fibroblasts. The method, boiled down:
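SRB read-out at 560 nm (0.1% stain, TCA-fixed cells) gauges overt cytotoxicity in a human skin keratinocyte–fibroblast co-culture 24 h post-dosing. Signal change was fitted bidirectionally relative to DMSO control.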

Read-out in test [16]: Interleukin-1 alpha (IL1a), IL1A (gene 3552)
The experiment in a line: BSK_KF3CT_IL1a: BioMAP Diversity Plus: KF3CT Assay for Interleukin-1 alpha (IL1a) Biomarker Activity (AID 2283070). The settings on record: primary human keratinocytes with fibroblasts; actives raise or lower the signal. The method, boiled down:
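Primary skin co-culture (keratinocytes, foreskin fibroblasts), 24 h exposure; ELISA for IL-1a; bidirectional curve fit vs DMSO.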

Read-out in test [17]: TIMP metallopeptidase inhibitor 2 (TIMP2), TIMP2 (gene 7077)
The experiment in a line: BSK_KF3CT_TIMP2: BioMAP Diversity Plus: KF3CT Assay for TIMP metallopeptidase inhibitor 2 (TIMP2) Biomarker Activity (AID 2283071). The settings on record: primary human keratinocytes with fibroblasts; actives raise or lower the signal. The method, boiled down:
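TIMP-2 measured by ELISA at 24 h in human keratinocyte/fibroblast primary co-cultures exposed to chemicals. Both increases and decreases were fitted against DMSO. Parallel cultures were stained with SRB for total protein as an overt-cytotoxicity check.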

Read-out in test [18]: Transforming growth factor beta 1 (TGFb1), TGFB1 (gene 7040)
The experiment in a line: BSK_KF3CT_TGFb1: BioMAP Diversity Plus: KF3CT Assay for Transforming growth factor beta 1 (TGFb1) Biomarker Activity (AID 2283072). Particulars: primary human keratinocytes with fibroblasts; actives raise or lower the signal. The method, boiled down:
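ELISA quantifies TGF-b1 at 24 h post-dose in a primary human skin co-culture of keratinocytes and fibroblasts, with gain or loss judged against DMSO. Parallel SRB total-protein staining flags overt cytotoxicity.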

Read-out in test [19]: Epidermal growth factor receptor (EGFR), EGFR (gene 1956)
The experiment in a line: BSK_hDFCGF_EGFR: BioMAP Diversity Plus: hDFCGF Assay for Epidermal growth factor receptor (EGFR) Biomarker Activity (AID 2283057). Particulars: primary human foreskin fibroblasts; actives raise or lower the signal. The method, boiled down:
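EGFR levels by ELISA in human dermal fibroblast cultures, 24 h post-treatment, fitted bidirectionally versus DMSO. Parallel wells stained with sulforhodamine B to detect overt cytotoxicity.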

Read-out in test [20]: Interleukin-8 (IL8), CXCL8 (gene 3576)
The experiment in a line: BSK_hDFCGF_IL8: BioMAP Diversity Plus: hDFCGF Assay for Interleukin-8 (IL8) Biomarker Activity (AID 2283058). Particulars: primary human foreskin fibroblasts; actives raise or lower the signal. The method, boiled down:
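hDFCGF human dermal fibroblasts; 24 h chemical exposure; IL-8 by ELISA; bidirectional curve fit vs DMSO baseline; gain or loss of signal scored.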

For the molecule `Cc1ccccc1N`, the outcome in test [1], in test [2], in test [3], in [4], in [5] and in [6] was inactive. In addition, the result in test [7], in test [8], in test [9], in test [10], in test [11] and in [12] was inactive. Moreover, the result in test [13], in [14], in test [15], in [16], in test [17] and in test [18] was inactive.

As for `CCOP(=S)(OCC)SCCS(=O)(=O)CC`, the result in [2], in [3], in test [4], in test [19], in [20] and in test [5] was inactive. In addition, the outcome in [6], in test [7], in test [8], in test [9], in [10] and in test [11] was inactive. For the same molecule, the result in test [12], in test [13], in [14], in [15], in test [16] and in test [17] was inactive. For the same molecule, the outcome in test [18] was inactive.

Regarding `CCCCCCCCc1ccc(O)cc1`, the AC50 in test [2] is 39.1 µM (active); in test [3] it was 33.9 µM (active); in test [4] it was 20.1 µM (active); in test [20] it was 36 µM (active); in test [5], 7.67 µM (active); in test [6] it was 32.9 µM (active). For the same molecule, the AC50 is 26.4 µM (active) in test [7]; 33.3 µM (active) in [8]; 34.8 µM (active) in [9]; 31.9 µM (active) in test [10]; 27.9 µM (active) in test [11]; 14 µM (active) in test [12]. The AC50 in test [13] is 31.2 µM (active); in [14] it was 29.5 µM (active); in test [15] it was 27.7 µM (active); in [16] it was 25 µM (active); in test [17], 30 µM (active); in test [18], 22.4 µM (active). For the same molecule, in test [19], the result was inactive.

For the molecule `COC(=O)Cc1ccccc1`, the outcome in test [1], in [2], in test [3], in test [4], in test [5] and in [6] was inactive. Besides, the outcome in test [7], in test [8], in [9], in [10], in test [11] and in [12] was inactive. In addition, the outcome in test [13], in test [14], in test [15], in test [16] and in test [17] was inactive.

For the molecule `COP(=S)(OC)Oc1ccc(Sc2ccc(OP(=S)(OC)OC)cc2)cc1`, the result in test [1], in test [2], in test [3], in test [4], in [19] and in test [20] was inactive. For the same molecule, the result in [6], in test [7], in test [8], in test [9], in [10] and in test [11] was inactive. In addition, the outcome in test [13], in test [15], in test [16], in test [17] and in [18] was inactive. The AC50 is 20 µM (active) in test [5], 0.382 µM (active) in test [12] and 20 µM (active) in test [14].

In the case of `ClC1(Cl)C2(Cl)C3(Cl)C4(Cl)C(Cl)(Cl)C5(Cl)C3(Cl)C1(Cl)C5(Cl)C24Cl` (configuration not stated), the outcome in test [1], in test [2], in [3], in test [4], in test [20] and in [6] was inactive. Moreover, the result in test [7], in [8], in test [9], in test [10], in [11] and in test [12] was inactive. Further, the result in test [13], in test [14], in test [15], in [16], in test [17] and in [18] was inactive. Further, the AC50 in test [5] was 0.572 µM (active).
